HT1080 IDH1KD tx = kills HT-1080 cells with IDH1 knockdown; HT-1080 IDH1 knockdown viability, ATP luminescence, 48 h; Potency, µM (series often up to 46.1 µM), without a hit: top-dose activity, negative = toxicity, hits mostly cytotoxic; 360,000 compounds, 2% hits;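 further: potency means the concentration at half of the fitted maximal effect; 0% = DMSO wells and -100% = cell-free medium wells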
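% activity derives from luminescence (CellTiter-Glo), normalised to DMSO and no-cell wells. HT-1080-IDH1KD cells, 750/well, had 48 h compound exposure at 37 °C.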
TDP1 cell noCPT = qHTS for Inhibitors of human tyrosyl-DNA phosphodiesterase 1 (TDP1): qHTS in cells in absence of CPT. AID 686978, 2013. Potency, µM (highest dose often 46.2 µM), for inactives: top-dose activity change, negative = growth inhibition, actives largely listed as inhibitors. DT40 Tdp1-/- hTDP1 cells, no CPT, ATP luminescence, 48 h. 420,000 compounds, 15% hits; further: potency means the concentration at half of the fitted maximal effect; nearly all actives have a fitted effect of over 55% in size
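Chicken DT40 Tdp1-/- cells complemented with human TDP1, screened without camptothecin (DMSO vehicle only), 400 cells/well. Compounds pin-transferred, cells incubated at 37 °C for at least 48 hr. Growth read as ATP-dependent luminescence (CellTiter-Glo, 30 min at RT).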
IL1B secr inh = inhibitors of inflammasome signaling (IL-1 beta secretion); THP-1 LPS/ATP IL-1B secretion, AlphaLISA, 16 h; hits give low values; activity change, % at 57.5 µM; 360,000 compounds, 4.7% hits; AID 743279; in the data active means activity change below about -50%; inconclusive means mostly about -30% to -49%
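THP-1 cells pretreated 1 hr with compounds (up to 57.5 uM final), then stimulated with LPS (250 ng/mL final) plus ATP (1.25 mM final); secreted IL-1B measured by AlphaLISA after 16 hr, decreased signal indicating inhibition.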
HT1080NT lethal = kills 2HG-producing HT-1080-NT fibrosarcoma cells | HT-1080-NT fibrosarcoma viability, CellTiter-Glo ATP luminescence, 48 h | Potency, µM (series often up to 46.1 µM), inactives show at the highest dose activity, negative = less viability, usual class: cytotoxic | 360,000 compounds, 1.6% hits | AID 686970;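 further: NT is the 2HG producing partner of a matched IDH1 knockdown line; potency means the concentration at half of the fitted maximal effect; 0% = DMSO-treated cells and -100% = media-only wells without cells; nearly all actives have a fitted effect of over 55% in size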
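Toxicity toward the 2HG-producing NT line was scored as %Activity, normalised to DMSO and no-cell wells, from CellTiter-Glo luminescence after 48 hours' treatment.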
DT40 TDP1 CPT = growth inhibition of DT40 Tdp1-/-;hTDP1 cells with camptothecin (screen for TDP1 inhibitors); chicken DT40 Tdp1-/-;hTDP1 cells + 20 nM CPT, ATP luminescence, 48 h; Potency, µM (top dose mostly 46.2 µM), for the others: top-dose activity change, negative = growth inhibition, actives largely listed as inhibitors; 420,000 compounds, 12% hits; AID 686979; further: potency means the concentration at half of the fitted maximal effect; nearly all actives have a fitted effect of over 55% in size
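Cell growth measured by CellTiter-Glo luminescence after a minimum 48 h, 37 C compound exposure with 20 nM CPT in Tdp1-knockout DT40 cells stably expressing hTDP1, seeded 400/well; qHTS titration format.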
Active calls of the source: *; ? = inconclusive; . = no result given; ! = a repeat was not active; [ ] = dose if it differs, or a comment. Most compounds without a hit are left out; they make up all but 19% or so of the library. Unless noted, the call rests on the fitted dose curve; in most records, active means well fitted curve in the direction sought with a large enough effect; inconclusive means small, poorly fitted or top-dose-only effect, or another doubt; inactive means no such curve, though single readings can be large; an effect the other way counts as inactive or inconclusive. Unless noted, on the % scale 0 is the no-effect control and ±100 the full control effect.

SMILES | HT1080 IDH1KD tx | TDP1 cell noCPT | IL1B secr inh | HT1080NT lethal | DT40 TDP1 CPT
O=C(/C=C/c1ccc(F)cc1)Nc1ccc(S(=O)(=O)N2CCOCC2)cc1 | -1% | -5% | -14 | 12% | ?
O=C1OCCN1/N=C/c1ccc([N+](=O)[O-])o1 | -16% | 15µM* | 22 | 2% | 13µM*
CC(=O)N[C@H]1[C@H]([C@H](O)[C@H](O)CO)O[C@](O)(C(=O)O)C[C@@H]1O | 4% | 9% | -8 | -3% | -2%
CC(=O)Nc1ccc(-c2sc(Nc3ccccc3)n[n+]2C)cc1 | 12% | -8% | -2 | 14% | -15%
CCN(CCn1cccn1)Cc1ccccc1OCC(O)CN1CCc2ccccc2C1 (centres undefined) | -27% | ? | -3 | -6% | ?
COc1ccc([C@H]2CC(=O)C=C(c3ccc(CNC(=O)OC(C)(C)C)cc3)C2)cc1 | ? | 23µM* | -8 | -26% | ?
CC(Sc1nncs1)C(=O)Nc1ccc2c(c1)OCCO2 (centres undefined) | 8% | -3% | -20 | 19% | -1%
CCOc1cccc(C2C=C(c3ccc4c(c3)OCO4)NC(c3ccccc3Cl)N2)c1O (centres undefined) | . | 11µM* | . | . | ?
COc1cccc(-c2nn(-c3ccc(C)cc3)cc2C(=O)NCC2CCCO2)c1 (centres undefined) | -17% | ? | -16 | -5% | ?
Cc1ccc(NC(=O)CCN2C(=O)NC3(CCCC3)C2=O)c(C)c1 | -3% | 3.3µM* | -13 | 0% | -2%
COc1ccc([C@H]2C[C@H](n3cc(COC(=O)c4ccccc4)nn3)[C@@H](O)CN2Cc2cccs2)cc1 | 6% | 18µM* | -1 | -7% | ?
c1ccc(CCn2nnnc2C(c2cccnc2)N2CCN(c3nc4ccccc4s3)CC2)cc1 (centres undefined) | -17% | 11µM* | -64* | -13% | 18µM*
O=C(Nc1cccc(-c2cnc3ccccc3n2)c1)c1ccncc1 | ? | 5.8µM* | 69 | -2% | ?
N#C/C(=C\c1ccc(N2CCOCC2)o1)C(=O)Nc1ccc(O)cc1 | -8% | 29µM* | -55* | 0% | ?
CCOC(=O)c1cc(S(=O)(=O)Nc2cc(F)ccc2C)[nH]n1 | . | 2% | . | . | -25%
CC(C)N1CCN(Cc2cccc(-c3ccco3)c2)CC1CCO (centres undefined) | -17% | -20% | 13 | -24% | 9%
CCc1ccc(OCCCC(=O)NCc2ccccc2)cc1 | ? | 21µM* | 6 | ? | 29µM*
C=CCn1c(-c2ccccc2)nc2nc3ccccc3nc21 | 11% | 18µM* | -7 | -1% | 18µM*
CCOC(=O)c1c(C)[nH]c(N=Nc2cccc(OC)c2)c1C | -22% | ? | -67* | -13% | -5%
Cc1cccc(NC(=O)Nc2nnc(N3CCCCC3C)s2)c1C (centres undefined) | 10% | ? | 11 | 2% | 6%
CN1CCN(C(=O)C[C@@H]2C[C@H]3c4cc(NC(=O)c5cccnc5)ccc4O[C@H]3[C@H](CO)O2)CC1 | 14% | -14% | 22 | 12% | -22%
O=C(NCCc1ccccc1)c1cnc2ccccc2n1 | 24% | -18% | 7 | 13% | ?
CCOC(=O)c1oc2c(c1C)-c1nn(Cc3cccc(Cl)c3)cc1CC2 | . | -25% | . | . | ?
Cc1ccc(N2CCN(CC(O)COc3cccc(C)c3)CC2)cc1 (centres undefined) | -1% | ? | 3 | 1% | 23µM*
CCc1cc(C(=O)NCc2c(C)ncc3c2CCN(C(=O)C2=CCCC2)C3)no1 | . | -11% | . | . | 12%[9.04 µM]
SMILES | HT1080 IDH1KD tx | TDP1 cell noCPT | IL1B secr inh | HT1080NT lethal | DT40 TDP1 CPT
COc1ccccc1N1CCN(C(=O)c2cnc(N3CCCCC3)c3ccccc23)CC1 | . | 3.7µM* | . | . | 4.6µM*
COCCn1c(C(=O)N2CCCC2)cc2c1C[C@H]1CN(C(=O)c3ccccc3)[C@@](Cc3ccc(F)cc3)(C(=O)OC)[C@@H]21 | 0% | ? | -17 | -7% | -13%
O=C(Cc1ccc(F)cc1)Nc1cccc(S(=O)(=O)N2CCCC2)c1 | -3% | -22% | -8 | -2% | -3%
Cn1c(-c2ccc(-c3ccccc3)cc2)c[nH]c1=S | 10% | ? | -26 | 4% | 8.2µM*
CCCCc1ccc(NC(=O)COC(=O)c2ccccc2OCC(=O)Nc2ccc(Br)cc2)cc1 | . | ? | . | . | 11µM*
O=C(NNC(=O)c1ccc(Cl)c(Cl)c1)c1ccncc1 | -1% | -8% | 0 | -4% | 7%
Cc1ccnc(NC(=O)c2cccc(NS(=O)(=O)c3ccccc3C)c2)c1 | 9% | -4% | -4 | 1% | -29%
CC(C)c1c(Cl)c(O)c(-c2ccccc2)c(=O)n1-c1ccc(F)cc1 | -1% | -1% | 37 | -7% | ?
CCOC(=O)c1c(C)n(-c2ccc(C)cc2)c2c(C(C(C)=O)C(=O)O)c(Br)c(O)c(O)c12 (centres undefined) | -19% | 23µM* | -8 | ? | 23µM*
COc1ccccc1NC(=O)CN(c1cc(C)cc(C)c1)S(=O)(=O)c1c(C)[nH]c(=O)[nH]c1=O | . | -2% | . | . | -1%
N#C/C(=C\c1c[nH]c2ccccc12)c1nnc2n1CCCCC2 | 15% | ? | ? | 23% | -8%
CN1CCN(C(=O)c2cc3c(c(-c4cccc(C#CC(C)(C)O)c4)n2)[C@H](CCO)N(S(=O)C(C)(C)C)C3)CC1 (some centres undefined) | 17% | 6% | -11 | 28% | 2%
CC1Sc2ccccc2N(Cc2ccc(OC(F)(F)F)cc2)C1=O (centres undefined) | -10% | ? | -12 | -10% | -24%
Brc1ccc(C2Nc3cccc4cccc(c34)N2)o1 | 0%[9.24 µM] | 18µM* | -77* | ? | 21µM*
CCN(Cc1cnn(C)c1)C(=O)c1ccc(OC2CCN(S(=O)(=O)N(C)C)CC2)cc1 | -8% | 1% | -68* | -12% | -11%
COc1ccc2nc(C)cc(Nc3ccc(Cl)c(Cl)c3)c2c1 | . | 1.8µM* | . | . | 2.1µM*
CCn1c(=O)c2cc(C(=O)Nc3ccccc3OC)sc2c2ccccc21 | 2% | 21µM* | -19 | 12% | 15µM*
O=C(NCCc1ccccc1)c1ccc(CS(=O)Cc2ccc(Cl)cc2)o1 (centres undefined) | 0% | ? | -8 | -4% | ?
COc1ccc(-c2ccnc3nc(N4CCOCC4)nn23)cc1 | -1% | -11% | -10 | -4% | -9%
CCNC(=O)C1(C)CCN(C(=O)c2cccc(OC(C)=O)c2C)C1 (centres undefined) | 5% | -23% | 1 | 24% | 3%
COc1cc(C=C2CCC/C(=C\c3ccc(O)c(OC)c3)C2=O)ccc1O | . | 7.5µM* | . | . | 3.3µM*

High-throughput results from PubChem.
